According to article PMC5540273 (PLoS ONE, 2017):
Values joined by “and” are separate entries in the source; they are usually repeats but may differ in a detail not shown here. Equal entries are not always repeated. Where two headings read alike, the source gives them in different places.

Legend:
Conditions in all cases: n = 1
BMPR1A = test system: BMPR1A
BMPR1B = test system: BMPR1B
BMPR2 = test system: BMPR2
BMX = test system: BMX
BRAF = test system: BRAF
BRK = test system: T1, BRK
T1 construct: gene PTK6

BRSK1 = test system: BRSK1
BRSK2 = test system: BRSK2
BTK = test system: BTK
BUB1 = test system: BUB1
[1] = concentration: 1 μM, replicates: in singlicate
[2] = concentration: 1 μM,replicates: in singlicate, 1 µM
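Further: KINOMEscan kinase panel screen.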

`CCn1c(-c2ccccn2)nc2cnccc21` [SB-736398] was tested, and the “%Inh” value (BMPR1A; [1]) was 0%, the “%Inh” value (BMPR1B; [1]) was 0% and the “%Inh” value (BMPR2; [1]) was 21%. For the same molecule, the “%Inh” value (BMX; [1]) was 77%, the “%Inh” value (BRAF; [1]) was 11% and the “%Inh” value (BRK; [1]) was 14%. For the same molecule, the “%Inh” value (BRSK1; [1]) was 100%, the “%Inh” value (BRSK2; [1]) was 0% and the “%Inh” value (BTK; [1]) was 7%. For the same molecule, the “%Inh” value (BUB1; [1]) was 40%.

In the case of `CC(C)(C)c1ccc(C(=O)Nc2cn3cc(-c4cccnc4)ccc3n2)cc1`, the “%Inh” value (BMPR1A; [1]) is reported as 34%, the “%Inh” value (BMPR1B; [1]) is reported as 0% and the “%Inh” value (BMPR2; [1]) is reported as 1%. The “%Inh” value (BMX; [1]) was 25%, the “%Inh” value (BRAF; [1]) was 0% and the “%Inh” value (BRK; [1]) was 0%. The “%Inh” value (BRSK1; [1]) was 6%, the “%Inh” value (BRSK2; [1]) was 25% and the “%Inh” value (BTK; [1]) was 0%. For the same molecule, the “%Inh” value (BUB1; [1]) was 8%.

`CC(C)(C)c1ccc(C(=O)Nc2cn3cc(Cl)ccc3n2)cc1` was tested, and the “%Inh” value (BMPR1A; [1]) was 0%, the “%Inh” value (BMPR1B; [1]) was 3% and the “%Inh” value (BMPR2; [1]) was 0%. For the same molecule, the “%Inh” value (BMX; [1]) was 0%, the “%Inh” value (BRAF; [1]) was 9% and the “%Inh” value (BRK; [1]) was 0%. For the same molecule, the “%Inh” value (BRSK1; [1]) was 0%, the “%Inh” value (BRSK2; [1]) was 0% and the “%Inh” value (BTK; [1]) was 0%. The “%Inh” value (BUB1; [1]) was 0%.

With `COc1cccc(-c2cc(-c3c[nH]nc3-c3ccccn3)ccn2)c1` [GW680338] the “%Inh” value (BMPR1A; [1]) was 0%, the “%Inh” value (BMPR1B; [1]) was 0% and the “%Inh” value (BMPR2; [1]) was 10%. The “%Inh” value (BMX; [1]) was 12%, the “%Inh” value (BRAF; [1]) was 12% and the “%Inh” value (BRK; [1]) was 4%. The “%Inh” value (BRSK1; [1]) was 3%, the “%Inh” value (BRSK2; [1]) was 0% and the “%Inh” value (BTK; [1]) was 0%. For the same molecule, the “%Inh” value (BUB1; [1]) was 27%.

With `Cc1cc(NCC(c2ccccc2)c2ccccc2)nc(NCc2ccc(C(F)(F)F)cc2)n1` [GW497681] the “%Inh” value (BMPR1A; [1]) was 0%, the “%Inh” value (BMPR1B; [1]) was 0% and the “%Inh” value (BMPR2; [1]) was 14%. The “%Inh” value (BMX; [1]) was 18%, the “%Inh” value (BRAF; [1]) was 0% and the “%Inh” value (BRK; [1]) was 2%. The “%Inh” value (BRSK1; [1]) was 0%, the “%Inh” value (BRSK2; [1]) was 0% and the “%Inh” value (BTK; [1]) was 0%. The “%Inh” value (BUB1; [1]) was 35%.

For `O=C(Nc1n[nH]c2cc(-c3cccc(F)c3F)ccc12)C1CC1` [SB-733894], the “%Inh” value (BMPR1A; [1]) was 31%, the “%Inh” value (BMPR1B; [1]) was 31% and the “%Inh” value (BMPR2; [1]) was 52%. The “%Inh” value (BMX; [1]) was 0%, the “%Inh” value (BRAF; [1]) was 0% and the “%Inh” value (BRK; [1]) was 0%. The “%Inh” value (BRSK1; [1]) was 54%, the “%Inh” value (BRSK2; [1]) was 58% and the “%Inh” value (BTK; [1]) was 0%. The “%Inh” value (BUB1; [1]) was 0%.

With `COC(=O)c1c(-c2ccccc2)c2cc(OC)ccc2c(=O)n1Cc1ccccc1` the “%Inh” value (BMPR1A; [1]) was 0%, the “%Inh” value (BMPR1B; [1]) was 0% and the “%Inh” value (BMPR2; [1]) was 0%. The “%Inh” value (BMX; [1]) was 9%, the “%Inh” value (BRAF; [1]) was 89% and the “%Inh” value (BRK; [1]) was 0%. For the same molecule, the “%Inh” value (BRSK1; [1]) was 9%, the “%Inh” value (BRSK2; [1]) was 6% and the “%Inh” value (BTK; [1]) was 54%. For the same molecule, the “%Inh” value (BUB1; [1]) was 21%.

`CS(=O)(=O)c1ccc(-c2c(-c3ncn[nH]3)sc(N3CCOCC3)c2C#N)cc1` was tested, and the “%Inh” value (BMPR1A; [1]) was 17%, the “%Inh” value (BMPR1B; [1]) was 4% and the “%Inh” value (BMPR2; [1]) was 12%. The “%Inh” value (BMX; [1]) was 0%, the “%Inh” value (BRAF; [1]) was 12% and the “%Inh” value (BRK; [1]) was 0%. For the same molecule, the “%Inh” value (BRSK1; [1]) was 100%, the “%Inh” value (BRSK2; [1]) was 32% and the “%Inh” value (BTK; [1]) was 0%. For the same molecule, the “%Inh” value (BUB1; [1]) was 29%.

`Fc1cc(Cl)ccc1Nc1ccnc2cc(-c3ccc(CN4CCCCC4)o3)ccc12` [GW560116] was tested, and the “%Inh” value (BMPR1A; [1]) was 0%, the “%Inh” value (BMPR1B; [1]) was 0% and the “%Inh” value (BMPR2; [1]) was 0%. For the same molecule, the “%Inh” value (BMX; [1]) was 0%, the “%Inh” value (BRAF; [1]) was 0% and the “%Inh” value (BRK; [1]) was 14%. The “%Inh” value (BRSK1; [1]) was 2%, the “%Inh” value (BRSK2; [1]) was 0% and the “%Inh” value (BTK; [1]) was 0%. For the same molecule, the “%Inh” value (BUB1; [1]) was 26%.

In the case of `Cc1ccc(NC(=O)Nc2cccc(C(F)(F)F)c2)cc1` [GSK955403], the “%Inh” value (BMPR1A; 1 µM) is reported as 94.6%, the “%Inh” value (BMPR1B; 1 µM) is reported as 0% and the “%Inh” value (BMPR2; 1 µM) is reported as 1%. The “%Inh” value (BMX; 1 µM) was 0%, the “%Inh” value (BRAF; 1 µM) was 0% and the “%Inh” value (BRK; 1 µM) was 0%. For the same molecule, the “%Inh” value (BRSK1; 1 µM) was 0%, the “%Inh” value (BRSK2; 1 µM) was 0% and the “%Inh” value (BTK; 1 µM) was 0%. For the same molecule, the “%Inh” value (BUB1; 1 µM) was 0%.

For `Cn1cncc1-c1ccc2ncnc(Nc3ccc(OCc4ccccc4)cc3)c2c1` [GW320571], the “%Inh” value (BMPR1A; [1]) was 17%, the “%Inh” value (BMPR1B; [1]) was 0% and the “%Inh” value (BMPR2; [1]) was 0%. For the same molecule, the “%Inh” value (BMX; [1]) was 28%, the “%Inh” value (BRAF; [1]) was 3% and the “%Inh” value (BRK; [1]) was 15%. The “%Inh” value (BRSK1; [1]) was 0%, the “%Inh” value (BRSK2; [1]) was 0% and the “%Inh” value (BTK; [1]) was 0%. For the same molecule, the “%Inh” value (BUB1; [1]) was 26%.

For `C[C@@H]1CCCCN1c1cc(-c2ccc3c(N)n[nH]c3c2)nc(N)n1` [GSK2258759], the “%Inh” value (BMPR1A; [1]) was 0%, the “%Inh” value (BMPR1B; [1]) was 0% and the “%Inh” value (BMPR2; [1]) was 0%. For the same molecule, the “%Inh” value (BMX; [1]) was 12%, the “%Inh” value (BRAF; [1]) was 0% and the “%Inh” value (BRK; [1]) was 11%. The “%Inh” value (BRSK1; [1]) was 0%, the “%Inh” value (BRSK2; [1]) was 0% and the “%Inh” value (BTK; [1]) was 0%. For the same molecule, the “%Inh” value (BUB1; [1]) was 0%.

With `O=C(Nc1n[nH]c2nc(-c3nccs3)c(Br)cc12)C1CC1` [SB-742251] the “%Inh” value (BMPR1A; [1]) was 0%, the “%Inh” value (BMPR1B; [1]) was 0% and the “%Inh” value (BMPR2; [1]) was 63%. For the same molecule, the “%Inh” value (BMX; [1]) was 0%, the “%Inh” value (BRAF; [1]) was 13% and the “%Inh” value (BRK; [1]) was 2%. The “%Inh” value (BRSK1; [1]) was 95.3%, the “%Inh” value (BRSK2; [1]) was 90% and the “%Inh” value (BTK; [1]) was 26%. The “%Inh” value (BUB1; [1]) was 48%.

With `COc1cc(Nc2nccc(N3CCC(NC(=O)Nc4cc(C)ccc4C)C3)n2)cc(OC)c1OC` (stereo not drawn) [GSK1379762] the “%Inh” value (BMPR1A; [1]) was 0%, the “%Inh” value (BMPR1B; [1]) was 0% and the “%Inh” value (BMPR2; [1]) was 0%. For the same molecule, the “%Inh” value (BMX; [1]) was 35%, the “%Inh” value (BRAF; [1]) was 7% and the “%Inh” value (BRK; [1]) was 13%. For the same molecule, the “%Inh” value (BRSK1; [1]) was 0%, the “%Inh” value (BRSK2; [1]) was 0% and the “%Inh” value (BTK; [1]) was 0%. The “%Inh” value (BUB1; [1]) was 26%.

For `Cc1nnc(-c2ccc3occ(-c4ccc(S(C)=O)cc4)c3c2)[nH]1` (stereo not drawn), the “%Inh” value (BMPR1A; [1]) was 11%, the “%Inh” value (BMPR1B; [1]) was 37% and the “%Inh” value (BMPR2; [1]) was 26%. For the same molecule, the “%Inh” value (BMX; [1]) was 0%, the “%Inh” value (BRAF; [1]) was 2% and the “%Inh” value (BRK; [1]) was 0%. For the same molecule, the “%Inh” value (BRSK1; [1]) was 38%, the “%Inh” value (BRSK2; [1]) was 0% and the “%Inh” value (BTK; [1]) was 0%. The “%Inh” value (BUB1; [1]) was 26%.

With `CSc1nn2c(=O)cc(N3CCOCC3)nc2n1Cc1cccc(C(F)(F)F)c1C` [GSK2363608] the “%Inh” value (BMPR1A; [2]) was 17% and 0%, the “%Inh” value (BMPR1B; [1]) was 0% and the “%Inh” value (BMPR2; [2]) was 22% and 0%. For the same molecule, the “%Inh” value (BMX; [2]) was 8% and 0%, the “%Inh” value (BRAF; [2]) was 0% and 5% and the “%Inh” value (BRK; [2]) was 0% and 10%. For the same molecule, the “%Inh” value (BRSK1; [2]) was 7% and 4%, the “%Inh” value (BRSK2; [2]) was 4% and 0% and the “%Inh” value (BTK; [1]) was 0%. For the same molecule, the “%Inh” value (BUB1; [2]) was 13% and 0%.

In the case of `COc1cccc(NC(=O)NC2CCN(c3ccnc(Nc4ccc(F)cc4)n3)C2)c1` (stereo not drawn) [GSK1379721], the “%Inh” value (BMPR1A; [1]) is reported as 0%, the “%Inh” value (BMPR1B; [1]) is reported as 0% and the “%Inh” value (BMPR2; [1]) is reported as 7%. The “%Inh” value (BMX; [1]) was 0%, the “%Inh” value (BRAF; [1]) was 0% and the “%Inh” value (BRK; [1]) was 0%. The “%Inh” value (BRSK1; [1]) was 0%, the “%Inh” value (BRSK2; [1]) was 0% and the “%Inh” value (BTK; [1]) was 0%. The “%Inh” value (BUB1; [1]) was 10%.

For `Nc1nc(-c2nccs2)c(-c2ccnc3ccccc23)s1` [GW693542], the “%Inh” value (BMPR1A; [1]) was 14%, the “%Inh” value (BMPR1B; [1]) was 10% and the “%Inh” value (BMPR2; [1]) was 9%. The “%Inh” value (BMX; [1]) was 0%, the “%Inh” value (BRAF; [1]) was 0% and the “%Inh” value (BRK; [1]) was 3%. For the same molecule, the “%Inh” value (BRSK1; [1]) was 11%, the “%Inh” value (BRSK2; [1]) was 0% and the “%Inh” value (BTK; [1]) was 0%. For the same molecule, the “%Inh” value (BUB1; [1]) was 47%.
